Results as given in PubChem BioAssay AID1159580 (chemical genetic matrix, 2015).
The campaign covered roughly 5,500 compounds. About 2,000 (36%) were called active. Roughly 18% stayed inconclusive and do not appear here. Some of the results follow. A number with no mark means an inactive call. No stated cut-off is given here; in the data, active means normalized growth mostly below about 0.91 (no sharp cut-off); inconclusive means no clear call, values can overlap the other calls; inactive means mostly above about 0.92.

Assay: chemical genetic growth profiling, strain panel (AID 1159580);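 further: tested at 20 µM; growth read once vehicle control cultures reached saturation at 30 °C; 1 = growth at the plate median or of vehicle wells; lower values mean less growth of the strain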
Details: S. cerevisiae deletion strains, growth OD
[1] = locus YDL101C, strain DUN1, active compounds read low
[2] = locus YHR030C, strain SLT2, active compounds read low

Structure (SMILES): O=C1CC(c2ccccc2)=NO1
- normalized growth (locus YAL013W, strain DEP1, active compounds read low): 0.683 (active)
- normalized growth (locus YBR229C, strain ROT2, active compounds read low): 0.336 (active)
- normalized growth [1]: 0.395 (active)
- normalized growth (locus YEL061C, strain CIN8, active compounds read low): 0.862 (active)
- normalized growth (locus YGR078C, strain PAC10, active compounds read low): 0.174 (active)
- normalized growth [2]: 0.615 (active)
- normalized growth (locus YHR087W, strain rtc3, active compounds read low): 0.419 (active)
- normalized growth (locus YJL187C, strain SWE1, active compounds read low): 0.298 (active)
- normalized growth (locus YJR043C, strain POL32, active compounds read low): 0.566 (active)
- normalized growth (locus YJR075W, strain HOC1, active compounds read low): 0.3 (active)
- normalized growth (locus YKL190W, strain CNB1, active compounds read low): 0.987
- normalized growth (locus YLR039C, strain RIC1, active compounds read low): 1.11
- normalized growth (locus YLR058C, strain SHM2 (second series), active compounds read low): 0.431 (active)
- normalized growth (locus YLR085C, strain ARP6, active compounds read low): 0.432 (active)
- normalized growth (locus YLR262C, strain YPT6, active compounds read low): 1.08
- normalized growth (locus YML094W, strain GIM5, active compounds read low): 0.743 (active)
- normalized growth (locus YMR219W, strain ESC1, active compounds read low): 0.26 (active)
- normalized growth (locus YMR307W, strain GAS1, active compounds read low): 0.511 (active)
- normalized growth (locus YNL153C, strain GIM3, active compounds read low): 0.0697 (active)
- normalized growth (locus YNL298W, strain CLA4 (second series), active compounds read low): 0.797 (active)
- normalized growth (locus YNL322C, strain KRE1, active compounds read low): 0.737 (active)
- normalized growth (locus YNR030W, strain Alg12, active compounds read low): 0.803 (active)
- normalized growth (locus YPL055C, strain LGE1, active compounds read low): 0.666 (active)
- normalized growth (locus YPL241C, strain CIN2, active compounds read low): 0.68 (active)
- normalized growth (locus YPR135W, strain CTF4, active compounds read low): 0.528 (active)

Structure (SMILES): CSc1c(C#N)c(-c2ccc(Cl)cc2)nn1C(=O)c1ccccc1Cl
- normalized growth (locus YAR019C, strain CDC15, active compounds read low): 0.966
- normalized growth (locus YBL105C, strain PKC1, active compounds read low): 0.95
- normalized growth (locus YBR135W, strain CKS1, active compounds read low): 0.957
- normalized growth (locus YBR136W, strain MEC1, active compounds read low): 0.951
- normalized growth (locus YBR160W, strain CDC28, active compounds read low): 0.951
- normalized growth (locus YDL017W, strain CDC7, active compounds read low): 0.946
- normalized growth (locus YDL028C, strain MPS1, active compounds read low): 0.951
- normalized growth [1]: 0.94
- normalized growth (locus YDL108W, strain KIN28, active compounds read low): 0.954
- normalized growth (locus YDL132W, strain cdc53, active compounds read low): 0.948
- normalized growth (locus YDL214C, strain PRR2, active compounds read low): 0.964
- normalized growth (locus YDR052C, strain DBF4, active compounds read low): 0.957
- normalized growth (locus YDR054C, strain cdc34, active compounds read low): 0.941
- normalized growth (locus YDR226W, strain ADK1, active compounds read low): 0.933
- normalized growth (locus YDR477W, strain SNF1, active compounds read low): 0.938
- normalized growth (locus YER123W, strain YCK3, active compounds read low): 0.946
- normalized growth (locus YER133W, strain GLC7, active compounds read low): 0.962
- normalized growth (locus YFL009W, strain cdc4, active compounds read low): 0.951
- normalized growth (locus YFL029C, strain CAK1, active compounds read low): 0.958
- normalized growth (locus YFR003C, strain YPI1, active compounds read low): 0.954
- normalized growth (locus YFR019W, strain FAB1, active compounds read low): 1
- normalized growth (locus YFR028C, strain CDC14, active compounds read low): 0.948
- normalized growth (locus YGR040W, strain KSS1, active compounds read low): 0.931
- normalized growth (locus YGR052W, strain FMP48, active compounds read low): 0.97
- normalized growth (locus YGR092W, strain DBF2, active compounds read low): 0.895
- normalized growth [2]: 1.03
- normalized growth (locus YHR079C, strain IRE1, active compounds read low): 1.03
- normalized growth (locus YHR082C, strain KSP1, active compounds read low): 1.01
- normalized growth (locus YHR205W, strain SCH9, active compounds read low): 0.872
- normalized growth (locus YIL147C, strain SLN1, active compounds read low): 0.949
- normalized growth (locus YJL095W, strain BCK1, active compounds read low): 0.9
- normalized growth (locus YJL128C, strain PBS2, active compounds read low): 0.921
- normalized growth (locus YJL157C, strain FAR1, active compounds read low): 0.965
- normalized growth (locus YJR016C, strain ILV3, active compounds read low): 0.945
- normalized growth (locus YJR066W, strain TOR1 (second series), active compounds read low): 0.946
- normalized growth (locus YJR066W, strain TOR1, active compounds read low): 1
- normalized growth (locus YKL048C, strain ELM1, active compounds read low): 0.981
- normalized growth (locus YKL067W, strain YNK1, active compounds read low): 0.969
- normalized growth (locus YKL101W, strain HSL1, active compounds read low): 0.933
- normalized growth (locus YKL193C, strain SDS22, active compounds read low): 0.957
- normalized growth (locus YKL203C, strain TOR2, active compounds read low): 1.06
- normalized growth (locus YLR113W, strain HOG1, active compounds read low): 0.76 (active)
- normalized growth (locus YLR133W, strain CKI1, active compounds read low): 0.969
- normalized growth (locus YLR403W, strain SFP1, active compounds read low): 0.889
- normalized growth (locus YML070W, strain DAK1, active compounds read low): 0.948
- normalized growth (locus YMR001C, strain CDC5, active compounds read low): 0.957
- normalized growth (locus YMR205C, strain PFK2 (second series), active compounds read low): 0.969
- normalized growth (locus YMR277W, strain FCP1, active compounds read low): 0.966
- normalized growth (locus YNL006W, strain LST8, active compounds read low): 0.975
- normalized growth (locus YNL020C, strain ARK1, active compounds read low): 0.958
- normalized growth (locus YNL161W, strain CBK1, active compounds read low): 0.958
- normalized growth (locus YNL183C, strain NPR1, active compounds read low): 0.969
- normalized growth (locus YNL207W, strain RIO2, active compounds read low): 0.938
- normalized growth (locus YNL222W, strain SSU72, active compounds read low): 0.963
- normalized growth (locus YNL307C, strain MCK1 (second series), active compounds read low): 0.921
- normalized growth (locus YOL078W, strain AVO1, active compounds read low): 0.958
- normalized growth (locus YOL136C, strain PFK27, active compounds read low): 0.936
- normalized growth (locus YOR061W, strain CKA2, active compounds read low): 0.975
- normalized growth (locus YOR119C, strain RIO1, active compounds read low): 1.01
- normalized growth (locus YOR231W, strain MKK1, active compounds read low): 0.917
- normalized growth (locus YOR329C, strain SCD5, active compounds read low): 0.956
- normalized growth (locus YPL031C, strain PHO85, active compounds read low): 0.934
- normalized growth (locus YPL153C, strain RAD53, active compounds read low): 0.936
- normalized growth (locus YPL204W, strain HRR25, active compounds read low): 0.942
- normalized growth (locus YPL209C, strain IPL1, active compounds read low): 0.958
- normalized growth (locus YPL256C, strain CLN2, active compounds read low): 1.07
- normalized growth (locus YPR025C, strain CCL1, active compounds read low): 0.958
- normalized growth (locus YPR106W, strain ISR1, active compounds read low): 0.939
- normalized growth (locus YPR111W, strain DBF20, active compounds read low): 0.947
- normalized growth (strain NNK1, active compounds read low): 0.959
- normalized growth (strain TSCII, active compounds read low): 0.958
